# Results filed as inconclusive are left out. Entries that show only a call come without a potency. Calls of active or inactive are those of the source. Calls follow the shape of the full dose curve.
# Target: 5-hydroxytryptamine receptor 2A (Homo sapiens) (UniProt P28223)
# Experiment: 5-hydroxytryptamine receptor 2A (HTR2A) small molecule antagonists, cell-based qHTS assay (AID 1963586); also: nearly all actives have a fitted effect of over 45% in size; also: potency is read from the fitted curve at half-maximal effect
# Details: HTR2A-CHO cells, DOI-induced calcium flux, fluorescence; series mostly up to 61.5 µM
# Outline: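 Antagonist-mode intracellular calcium assay: DOI (4 nM) added after 5 min compound pre-incubation at room temperature to dye-loaded HTR2A-CHO cells. Fluorescence followed for 3 min, sampled every second.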
# Sequence of 5-hydroxytryptamine receptor 2A (Homo sapiens) (P28223 whole entry, looked up): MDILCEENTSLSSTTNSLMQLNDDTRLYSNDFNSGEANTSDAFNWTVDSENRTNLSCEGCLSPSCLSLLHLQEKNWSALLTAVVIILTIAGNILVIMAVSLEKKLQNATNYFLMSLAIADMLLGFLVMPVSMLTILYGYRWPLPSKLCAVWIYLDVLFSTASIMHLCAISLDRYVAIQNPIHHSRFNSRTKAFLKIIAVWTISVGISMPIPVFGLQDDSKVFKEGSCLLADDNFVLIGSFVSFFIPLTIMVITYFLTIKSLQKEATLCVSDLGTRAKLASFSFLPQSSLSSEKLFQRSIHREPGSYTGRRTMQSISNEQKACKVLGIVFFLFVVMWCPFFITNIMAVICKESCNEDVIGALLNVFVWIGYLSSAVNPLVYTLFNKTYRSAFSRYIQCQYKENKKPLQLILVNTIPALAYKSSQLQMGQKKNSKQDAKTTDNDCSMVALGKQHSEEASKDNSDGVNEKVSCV
row,SMILES,Potency
1,OC[C@H]1O[C@@H]2O[C@H]3[C@H](O)[C@@H](O)[C@@H](O[C@H]4[C@H](O)[C@@H](O)[C@@H](O[C@H]5[C@H](O)[C@@H](O)[C@@H](O[C@H]6[C@H](O)[C@@H](O)[C@@H](O[C@H]7[C@H](O)[C@@H](O)[C@@H](O[C@H]8[C@H](O)[C@@H](O)[C@@H](O[C@H]9[C@H](O)[C@@H](O)[C@@H](O[C@H]1[C@H](O)[C@H]2O)O[C@@H]9CO)O[C@@H]8CO)O[C@@H]7CO)O[C@@H]6CO)O[C@@H]5CO)O[C@@H]4CO)O[C@@H]3CO,inactive
2,CCCCCCCCCCCCOC(C)=O,2.11 µM (active)
3,S=C(S)NCCNC(=S)S,inactive
4,C=Cc1ccc(C(C)(C)C)cc1,inactive
5,CCN[C@H]1C[C@H](C)S(=O)(=O)c2sc(S(N)(=O)=O)cc21,inactive
6,O=c1c2ccccc2oc2ccccc12,inactive
7,Nc1ncn([C@H]2C[C@H](O)[C@@H](CO)O2)c(=O)n1,inactive
8,CC(=O)Nc1ccc(S(=O)(=O)Cl)cc1,inactive
9,CC(C)(C)C(=O)CCc1ccc(Cl)cc1,inactive
10,CC(=O)NNC(C)=O,inactive
11,O=[N+]([O-])c1ccc(Cl)cc1Cl,inactive
12,OCC1CC=CCC1 (stereo not given),inactive
13,C=CCN(CC=C)CC=C,inactive
14,O=C(Cl)c1c(Cl)cccc1Cl,inactive
15,NCCCN(CCO)CCO,inactive
16,CC1=C(C(=O)O)N2C(=O)[C@@H](NC(=O)[C@H](N)C3=CCC=CC3)[C@H]2SC1,inactive
17,C#CC(O)C(CC)CCCC (stereo not given),inactive
18,C=C1CCC2CC1C2(C)C (stereo not given),inactive
19,CC(C)CCOCc1ccccc1,inactive
20,CC1(C)C(=O)N(Cl)C(=O)N1Br,inactive

row,SMILES,Potency
1,CCOc1ccc(OCC)c(Cl)c1,inactive
2,c1ccc(-c2nc[nH]c2-c2ccccc2)cc1,3.65 µM (active)
3,CCOc1ccc2nc(S(N)(=O)=O)sc2c1,inactive
4,O=C1CC[C@@H](C(=O)O)N1,inactive
5,CCCCC(CC)C(=O)OCCOCCOCCOCCOC(=O)C(CC)CCCC (stereo not given),inactive
6,O=C(O)CNC(=O)CNC(=O)CNC(=O)CSC(=O)c1ccccc1,inactive
7,CC(O)CC(C)O (stereo not given),inactive
8,Clc1sc(Cl)c(Cl)c1Cl,inactive
9,C/C=C(\C)C(C)=O,inactive
10,CC1=NN(c2cccc(S(=O)(=O)O)c2)C(=O)C1,inactive
11,C=CCOC(=O)c1ccc(C(=O)OCC=C)c(C(=O)OCC=C)c1,33.4 µM (active)
12,Cc1ccc(N)cc1S(=O)(=O)O,inactive
13,CC(C)(CO)[N+](=O)[O-],inactive
14,C[Si](C)(C)O[Si](O)(O)O,inactive
15,CC(Cc1ccccc1)(NC(=O)CN)c1ccccc1 (stereo not given),inactive
16,N[C@@H](CCC(=O)O)C(=O)O,inactive
17,C=C(C)C1CC=C(C)C(=O)C1 (stereo not given),inactive
18,CC(CO)(CO)[N+](=O)[O-],inactive
19,NNC(=O)CP(=O)(c1ccccc1)c1ccccc1,inactive
20,C=CCCC(=O)O,inactive

# Target: 5-hydroxytryptamine receptor 2A (Homo sapiens) (UniProt P28223)
# Experiment: 5-hydroxytryptamine receptor 2A (HTR2A) small molecule agonists, cell-based qHTS assay (AID 1963587); also: nearly all actives have a fitted effect of over 30% in size
# Details: HTR2A-CHO cells, calcium flux fluorescence, agonist mode; series mostly up to 76.8 µM
# Outline: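 CHO cells stably expressing human HTR2A, plated 18 h, loaded with calcium dye 1 h at 37 C. Agonist mode: compounds added and intracellular calcium fluorescence recorded kinetically for 2 min at 1 sec intervals.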
row,SMILES,Potency
1,OC[C@H]1O[C@@H]2O[C@H]3[C@H](O)[C@@H](O)[C@@H](O[C@H]4[C@H](O)[C@@H](O)[C@@H](O[C@H]5[C@H](O)[C@@H](O)[C@@H](O[C@H]6[C@H](O)[C@@H](O)[C@@H](O[C@H]7[C@H](O)[C@@H](O)[C@@H](O[C@H]8[C@H](O)[C@@H](O)[C@@H](O[C@H]9[C@H](O)[C@@H](O)[C@@H](O[C@H]1[C@H](O)[C@H]2O)O[C@@H]9CO)O[C@@H]8CO)O[C@@H]7CO)O[C@@H]6CO)O[C@@H]5CO)O[C@@H]4CO)O[C@@H]3CO,inactive
2,CCCCCCCCCCCCOC(C)=O,inactive
3,S=C(S)NCCNC(=S)S,inactive
4,C=Cc1ccc(C(C)(C)C)cc1,inactive
5,CCN[C@H]1C[C@H](C)S(=O)(=O)c2sc(S(N)(=O)=O)cc21,inactive
6,O=c1c2ccccc2oc2ccccc12,inactive
7,Nc1ncn([C@H]2C[C@H](O)[C@@H](CO)O2)c(=O)n1,inactive
8,CC(=O)Nc1ccc(S(=O)(=O)Cl)cc1,inactive
9,CC(C)(C)C(=O)CCc1ccc(Cl)cc1,inactive
10,CC(=O)NNC(C)=O,inactive
11,O=[N+]([O-])c1ccc(Cl)cc1Cl,inactive
12,OCC1CC=CCC1 (stereo not given),inactive
13,C=CCN(CC=C)CC=C,inactive
14,O=C(Cl)c1c(Cl)cccc1Cl,inactive
15,NCCCN(CCO)CCO,inactive
16,CC1=C(C(=O)O)N2C(=O)[C@@H](NC(=O)[C@H](N)C3=CCC=CC3)[C@H]2SC1,inactive
17,C#CC(O)C(CC)CCCC (stereo not given),inactive
18,C=C1CCC2CC1C2(C)C (stereo not given),inactive
19,CC(C)CCOCc1ccccc1,inactive
20,CC1(C)C(=O)N(Cl)C(=O)N1Br,inactive

row,SMILES,Potency
1,CCOc1ccc(OCC)c(Cl)c1,inactive
2,c1ccc(-c2nc[nH]c2-c2ccccc2)cc1,inactive
3,CCOc1ccc2nc(S(N)(=O)=O)sc2c1,inactive
4,O=C1CC[C@@H](C(=O)O)N1,inactive
5,CCCCC(CC)C(=O)OCCOCCOCCOCCOC(=O)C(CC)CCCC (stereo not given),inactive
6,O=C(O)CNC(=O)CNC(=O)CNC(=O)CSC(=O)c1ccccc1,inactive
7,CC(O)CC(C)O (stereo not given),inactive
8,Clc1sc(Cl)c(Cl)c1Cl,inactive
9,C/C=C(\C)C(C)=O,inactive
10,CC1=NN(c2cccc(S(=O)(=O)O)c2)C(=O)C1,inactive
11,C=CCOC(=O)c1ccc(C(=O)OCC=C)c(C(=O)OCC=C)c1,inactive
12,Cc1ccc(N)cc1S(=O)(=O)O,inactive
13,CC(C)(CO)[N+](=O)[O-],inactive
14,C[Si](C)(C)O[Si](O)(O)O,inactive
15,CC(Cc1ccccc1)(NC(=O)CN)c1ccccc1 (stereo not given),inactive
16,N[C@@H](CCC(=O)O)C(=O)O,inactive
17,C=C(C)C1CC=C(C)C(=O)C1 (stereo not given),inactive
18,CC(CO)(CO)[N+](=O)[O-],inactive
19,NNC(=O)CP(=O)(c1ccccc1)c1ccccc1,inactive
20,C=CCCC(=O)O,inactive
